The panel holds about 79,000 compounds, 15% with a hit somewhere; the sample as a whole holds those more often. Cut-off read from the data, not from the text of the source: active = growth inhibition above about 70%; inactive = the rest.
Legend:
[1] = NCI Yeast Anticancer Drug Screen. Data for the rad50 strain (AID 155);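 note: 0% = growth of vehicle-only cultures of the same strain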; conditions: S. cerevisiae rad50 strain growth inhibition; at 50.0 µM; stronger effect = higher value
In short: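 Growth of the mutant yeast was measured after compound exposure and referenced to vehicle-treated cultures.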

[2] = NCI Yeast Anticancer Drug Screen. Data for the mec2-1 strain (AID 157); conditions: S. cerevisiae mec2-1 strain, at 50.0 µM, stronger effect = higher value
In short: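 Strain: mec2-1 (DNA repair/cell cycle alteration). Compound exposure, then growth measured; inhibition expressed relative to vehicle.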

[3] = NCI Yeast Anticancer Drug Screen. Data for the sgs1 mgt1 strain (AID 161);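 note: 0% = growth of cultures given vehicle only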; conditions: S. cerevisiae sgs1 mgt1 strain, at 50.0 µM, stronger effect = higher value
In short: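 Mutant yeast exposed to compound; growth scored against vehicle-only wells.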

[4] = NCI Yeast Anticancer Drug Screen. Data for the cln2 rad14 strain (AID 165);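 note: 0% = growth equal to vehicle treated cultures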; conditions: S. cerevisiae cln2 rad14 strain, at 50.0 µM, stronger effect = higher value
In short: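 Compounds are applied to the cln2 rad14 yeast strain, and growth is then compared with that of vehicle-treated cultures to give inhibition.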

[5] = NCI Yeast Anticancer Drug Screen. Data for the bub3 strain (AID 167); conditions: S. cerevisiae bub3 mutant strain, at 50.0 µM, stronger effect = higher value
In short: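 Whole-cell yeast assay. The mutant strain was incubated with compounds, and growth inhibition was determined by comparison with vehicle-treated cells.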

[6] = NCI Yeast Anticancer Drug Screen. Data for the mlh1 rad18 strain (AID 175); conditions: S. cerevisiae mlh1 rad18 strain growth inhibition; at 50.0 µM; stronger effect = higher value
In short: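 Read-out is yeast growth inhibition, calculated against vehicle-only controls. The compound was applied to a strain engineered with DNA damage repair alterations.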

Measured: growth inhibition

CC1(CC2(C)SCCCS2)SCCCS1
inactive: [1] -1.1% | [2] -7.55% | [3] 10.7% | [4] -2.35% | [5] -5.8% | [6] 7.8%

CC(C)NC(=O)c1ccc(CON)cc1
inactive: [1] 5.15% | [2] -9.7% | [3] 2.8% | [4] 23.5% | [5] 35% | [6] 9.8%

Nc1ccn(C2OC(CO)C(O)C2Br)c(=O)n1 (configuration not stated)
inactive: [1] 3.9% | [2] 8.75% | [3] 14.2% | [4] -12% | [5] -10.1% | [6] 14.1%

COc1ccc2c(c1)C1CCCCC1SCC2=O (configuration not stated)
inactive: [1] 1% | [2] 7.4% | [3] -1.9% | [4] -10.9% | [5] 15.8% | [6] -15.3%

CCC(=O)Nc1ccc(F)cc1
inactive: [1] -4.65% | [2] 1.45% | [3] -0.45% | [4] -27.4% | [5] -10.9% | [6] 4.3%

CCCCCCCCCCCCCCCCCCCCCCCCCCCC
inactive: [1] -8.5% | [2] -10.1% | [3] -16% | [4] -21.2% | [5] -4.55% | [6] -22.9%

C1COCCN2CCOCCOCCN(CCO1)CCOCC2
inactive: [1] 3.6% | [2] 11.2% | [3] -0.25% | [4] 12.7% | [5] 23.6% | [6] 23.7%

COc1cccc(C(=O)O)c1Cc1cccc2ccccc12
inactive: [1] 1.25% | [2] -6.7% | [3] 10.3% | [4] 27.2% | [5] -0.4% | [6] 25.1%

CCOC(=O)c1[nH]c(-c2ccc(OC)cc2)c(C(=O)OCC)c1-c1ccccc1
inactive: [1] 38.6% | [2] -4.7% | [3] 28.8% | [4] -0.2% | [5] 3.05% | [6] 24.1%

COc1ccc(NC(=O)Nc2ccc(SC)cc2)c(Cl)c1
inactive: [1] 0.75% | [2] 5.6% | [3] -2.8% | [4] -13.9% | [5] 19.5% | [6] 20.9%

C1C[OH+]CCNCC[OH+]CC[OH+]CCN1.[Cl-].[Pt+4]
inactive: [1] -14.5% | [2] -29.2% | [3] 1.55% | [4] -9.05% | [5] 3.5% | [6] -16.2%

CC1(C)CC(=O)C(/C=N/C(=S)NC2CCCCC2)=C(O)C1
inactive: [1] -13.2% | [2] -20.1% | [3] -31.5% | [4] 10.6% | [5] -7.7% | [6] -8%

CC(=O)OC1CCC2(C)C(CCC3C2CCC2(C)C(c4cccc(=O)o4)CCC32)C1 (configuration not stated)
inactive: [1] 22.5% | [2] 8.9% | [3] 11.4% | [4] 14.8% | [5] 0.35% | [6] 2.3%

CC(=O)Nc1ccc2oc(=O)[nH]c(=O)c2c1
inactive: [1] 10.8% | [2] -15.1% | [3] 6.3% | [4] 9.9% | [5] -18.6% | [6] -0.55%

CC(=O)NC1C(O)CC(OCCCSCCN)(C(=O)O)OC1C(O)C(O)CO (configuration not stated)
inactive: [1] -6.25% | [2] -22.6% | [3] -23.1% | [4] 11.3% | [5] -16.8% | [6] -26.5%

C/C=C(\C)C(C#N)(CCCC)C(=O)OCC (configuration not stated)
inactive: [1] 0.3% | [2] -17.2% | [3] -6.35% | [4] -14.7% | [5] -25.4% | [6] -24.2%

CC(=O)Nc1ccc(S(=O)(=O)NC(=O)NC(C)C)cc1
inactive: [1] -4.2% | [2] -26.4% | [3] -2.4% | [4] 20% | [5] 3% | [6] 14.3%

CN=C(NN(C)C)c1ccc(NC(=O)c2ccc(C(=O)Nc3ccc(C(=NC)NN(C)C)cc3)cc2)cc1
inactive: [1] 8.4% | [2] 7.65% | [3] 10.8% | [4] 10.1% | [5] -13.8% | [6] 13.9%

O=S(O)OS(=O)O
inactive: [1] -5.95% | [2] -19.4% | [3] -15.6% | [4] -0.4% | [5] 18.9% | [6] -13.3%

CCOC(=O)c1cc(=O)[nH]c(N)n1
inactive: [1] -6.4% | [2] -10.8% | [3] -1.55% | [4] -38.2% | [5] 10.4% | [6] -4.15%

OCCCCC1COC(c2ccccc2)O1 (configuration not stated)
inactive: [1] 2.55% | [2] -14.6% | [3] -10.9% | [4] -35% | [5] -16.6% | [6] 1.1%

C[N+](C)(C)CCOc1cccc(Br)c1
inactive: [1] 9.8% | [2] 14.5% | [3] 21.6% | [4] 29.8% | [5] 11.7% | [6] 23.9%

C=CCc1ccc(OC(=O)CC)c(OC)c1
inactive: [1] -8.1% | [2] -22.4% | [3] -16.4% | [4] -8.75% | [5] -10.8% | [6] -9.95%

CC1(O)C(=O)N(Cc2ccccc2)c2ccccc21 (configuration not stated)
inactive: [1] 25.6% | [2] -5% | [3] -5.2% | [4] -8.5% | [5] -10.4% | [6] 4.05%

COC(=O)c1ccccc1C#CC#Cc1ccccc1C(=O)OC
inactive: [1] -5.25% | [2] -32.1% | [3] 4.6% | [4] 8.85% | [5] -2.4% | [6] -3.5%

CN(C)C=N[C@@H](C(=O)O)c1ccccc1
inactive: [1] -8.85% | [2] -19.1% | [3] -11.4% | [4] 8.8% | [5] -4.95% | [6] 9.8%

CN(C)c1ccc(/C=N/NC(=O)NN)cc1
inactive: [1] 6.2% | [2] -12.3% | [3] -23.3% | [4] -2.85% | [5] -2.15% | [6] -15.9%

O=NN(CCF)C(=O)N[C@H]1CCCC[C@H]1O
inactive: [1] -15.7% | [2] -19.1% | [3] -27.1% | [4] 2.75% | [5] -15.9% | [6] 1.45%

CCc1nc(=S)c2cnn(-c3ccccc3)c2[nH]1
inactive: [1] 16.4% | [2] 1.1% | [3] 11.2% | [4] -33.5% | [5] 8.05% | [6] 23.6%

O=C(NCCc1ccccc1)c1c(O)c2ccccc2[nH]c1=O
inactive: [1] 5.85% | [2] 11.9% | [3] 23.7% | [4] 18.2% | [5] 14.1% | [6] 10%

CN(C)CC(c1ccccc1)C(O)(c1ccccc1)c1ccccc1 (configuration not stated)
inactive: [1] -5.65% | [2] -2.75% | [3] -1% | [4] -45.9% | [5] -18% | [6] 3.05%

NS(=O)(=O)c1ccc(NC(=O)Nc2ccc(Cl)cc2[N+](=O)[O-])cc1
inactive: [1] -9.5% | [2] 18.6% | [3] 30.1% | [4] -16.7% | [5] 29.9% | [6] 30.4%

NNC(=S)N/N=C/C(Cl)=C(\Cl)C(=O)O
inactive: [1] -2.2% | [2] -13.2% | [3] 1.8% | [4] -2% | [5] 0.1% | [6] -1.75%

CC(C)CCNc1ncnc2[nH]ncc12
inactive: [1] -16.5% | [2] -31.7% | [3] -26.2% | [4] -35.1% | [5] -13.8% | [6] -18.4%

CCC(=O)NC1CCCCC1
inactive: [1] 8.6% | [2] 3.5% | [3] 19.2% | [4] -15.3% | [5] -13.9% | [6] 1.4%

O=C(O)C1(c2ccccc2)CC1
inactive: [1] 8.5% | [2] -7% | [3] 13.1% | [4] 2.45% | [5] 15.9% | [6] 7.85%

CCOC(=O)Nn1c(C)nnc1CC#N
inactive: [1] -3.05% | [2] -2.4% | [3] -8.1% | [4] -16.8% | [5] 0.65% | [6] 18.7%

Source: PubChem BioAssay (NCI)
